Calls of active or inactive are those of the source.

Assay [1] in a line: E. coli DRC41 culture turbidity changes, primary screen, E. coli filamentation inducer project, strain DRC41, OD650, 48 h (AID 1152).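 Further: E. coli MC1000 strain DRC41 lacking acrAB efflux pump and sulA.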 The settings on record: E. coli DRC41 (acrAB sulA), higher = more signal, called active from +8 up or from −8 down.
A short description of assay [2]: small-molecule binders of probe aLefty1, primary screen, biochemical, small-molecule microarray, 635/667 nm fluorescence (AID 1153).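 Further: score merges spot fluorescence with signal-to-noise ratio from the scanned slide images.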 The settings on record: higher = more signal.
Assay [3] can be described thus: PSAC antagonists in infected red cells, primary screen, cell-based, P. falciparum Indochina, OD700, 1 h (AID 1154). The settings on record: P. falciparum Indochina infected RBC osmotic lysis, higher = more signal, called active from +8 up or from −8 down.
A short description of assay [4]: PSAC antagonists in infected red cells, primary screen, cell-based, P. falciparum Indochina, OD700, 2 h (AID 1155).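 Further: lysis reports solute entry through the parasite surface anion channel PSAC; channel blockers reduce lysis of infected cells.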 The settings on record: P. falciparum Indochina infected erythrocytes, osmotic lysis OD700; higher = more signal, called active from +8 up or from −8 down.
Assay [5] can be described thus: osmotic lysis modulators in infected erythrocytes, primary screen, PSAC antagonist project, cell-based, P. falciparum Indochina, OD700, 3 h (AID 1156). The settings on record: higher = more signal, called active from +8 up or from −8 down.
Assay [6] is described as follows: PSAC antagonists in infected red cells, primary screen, cell-based, P. falciparum Indochina, OD700, 18 h (AID 1157). Conditions: P. falciparum Indochina infected erythrocytes, osmotic lysis OD700, 18 h; higher = more signal, called active from +8 up or from −8 down.
Assay [7] in a line: modulators of S6 phosphorylation in cells, primary screen, cell-based, A549, cytoblot, luminescence, serum-stimulated (AID 1158).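 Further: serum-stimulated A549 lung adenocarcinoma cells; signal is phosphorylated S6 detected by cytoblot immunostaining with HRP secondary.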 The settings on record: A549 phospho-S6 cytoblot, 5 h, higher = more signal.
Assay [8] addresses NADPH oxidase 2 (Homo sapiens) (UniProt P04839). The assay can be described thus: NOX2-dependent H2O2 signal modulators, primary screen, NOX inhibitor project, cell-based, HEK293-NOX2, PMA-stimulated, Amplex Red fluorescence (AID 1159). Further: test concentration not given here. The settings on record: 45 min, higher = more signal, called active from +8 up or from −8 down.
Assay [9] addresses NADPH oxidase 4 (Homo sapiens) (UniProt Q9NPH5). The assay can be described thus: NOX4-dependent H2O2 signal modulators, primary screen, NOX inhibitor project, cell-based, HEK293-NOX4, tetracycline-induced, Amplex Red fluorescence (AID 1160). Conditions: 45 min, higher = more signal, called active from +8 up or from −8 down.
For assay [10], the target named is NADPH oxidase 5 (Homo sapiens) (UniProt Q96PH1). As to the kind of experiment: NOX5-dependent H2O2 signal modulators, primary screen, NOX inhibitor project, cell-based, HEK293-NOX5, Amplex Red fluorescence (AID 1161). Conditions: HEK293-NOX5, ionomycin, 45 min, higher = more signal.
Assay [11] in a line: A549 cell viability effects, profiling panel, calcein-AM fluorescence, 48 h, basal (AID 1162). Further: test concentration not given here. The settings on record: higher = more signal.
A short description of assay [12]: adipocyte viability effects, profiling panel, cell-based, 3T3-L1 adipocytes, calcein-AM fluorescence, 48 h, basal (AID 1163). Further: test concentration not given here. The settings on record: 3T3-L1 adipocytes viability, higher = more signal.
Assay [13] can be described thus: HepG2 cell viability effects, profiling panel, calcein-AM fluorescence, 48 h, basal (AID 1164). Further: test concentration not given here. Conditions: higher = more signal.
The nature of assay [14]: MM1S cell viability effects, profiling panel, calcein-AM fluorescence, 48 h, basal (AID 1165).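 Further: viability of MM1S multiple myeloma cells under basal unstimulated conditions; test concentration not given here.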 Conditions: higher = more signal.
Assay [15] is described as follows: basal RPMI8226 viability, no added stimulus, profiling panel, cell-based, calcein-AM fluorescence, 48 h, PK04 Diversity Set (AID 1166).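 Further: cells grown under basal conditions without added stimulus; test concentration not given here.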 The settings on record: RPMI8226 myeloma viability, higher = more signal.
A short description of assay [16]: basal HepG2 mitochondrial membrane potential changes, profiling panel, cell-based, JC-1 fluorescence, 24 h, 100 nL compound (AID 1167). Further: test concentration not given here. The settings on record: higher = more signal.
The nature of assay [17]: basal 3T3-L1 adipocyte mitochondrial potential changes, profiling panel, cell-based, JC-1 fluorescence, 3T3-L1 adipocytes, 24 h, 100 nL compound (AID 1168). Further: test concentration not given here. The settings on record: JC-1 mitochondrial fluorescence, higher = more signal, called active from +8 up or from −8 down.
The nature of assay [18]: basal RPMI8226 mitochondrial membrane potential changes, profiling panel, cell-based, JC-1 fluorescence, 24 h, 100 nL compound (AID 1169). Further: test concentration not given here. Conditions: RPMI8226 myeloma, JC-1 mitochondrial potential fluorescence, higher = more signal.
Assay [19] is described as follows: basal MM1S mitochondrial membrane potential changes, profiling panel, cell-based, JC-1 fluorescence, 24 h, 100 nL compound (AID 1170). Further: test concentration not given here. Conditions: higher = more signal.
Assay [20] can be described thus: A549 lung cancer cell viability effects, profiling panel, resazurin fluorescence, 24 h, PK04 Diversity Set (AID 1171). Further: test concentration not given here. The settings on record: higher = more signal, called active from +8 up or from −8 down. For orientation: Resazurin is reduced to fluorescent resorufin, in cell work by metabolically active cells.

NADPH oxidase 4 (Homo sapiens), sequence (Q9NPH5 whole entry, looked up): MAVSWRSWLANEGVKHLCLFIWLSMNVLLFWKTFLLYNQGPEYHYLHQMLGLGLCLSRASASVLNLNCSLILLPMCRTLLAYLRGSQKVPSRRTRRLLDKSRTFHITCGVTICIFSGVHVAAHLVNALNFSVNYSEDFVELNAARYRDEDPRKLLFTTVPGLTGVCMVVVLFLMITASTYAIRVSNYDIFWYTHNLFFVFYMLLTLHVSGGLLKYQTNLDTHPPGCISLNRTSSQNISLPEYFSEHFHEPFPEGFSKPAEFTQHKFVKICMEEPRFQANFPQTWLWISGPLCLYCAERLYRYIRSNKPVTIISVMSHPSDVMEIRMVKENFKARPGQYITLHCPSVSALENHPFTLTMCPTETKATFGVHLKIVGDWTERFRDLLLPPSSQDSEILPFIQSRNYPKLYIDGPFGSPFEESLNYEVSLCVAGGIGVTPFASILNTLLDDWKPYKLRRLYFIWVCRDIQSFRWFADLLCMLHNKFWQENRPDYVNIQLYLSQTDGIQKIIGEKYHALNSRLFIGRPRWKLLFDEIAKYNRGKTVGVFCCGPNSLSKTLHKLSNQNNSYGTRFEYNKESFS
NADPH oxidase 2 (Homo sapiens), sequence (P04839 whole entry, looked up): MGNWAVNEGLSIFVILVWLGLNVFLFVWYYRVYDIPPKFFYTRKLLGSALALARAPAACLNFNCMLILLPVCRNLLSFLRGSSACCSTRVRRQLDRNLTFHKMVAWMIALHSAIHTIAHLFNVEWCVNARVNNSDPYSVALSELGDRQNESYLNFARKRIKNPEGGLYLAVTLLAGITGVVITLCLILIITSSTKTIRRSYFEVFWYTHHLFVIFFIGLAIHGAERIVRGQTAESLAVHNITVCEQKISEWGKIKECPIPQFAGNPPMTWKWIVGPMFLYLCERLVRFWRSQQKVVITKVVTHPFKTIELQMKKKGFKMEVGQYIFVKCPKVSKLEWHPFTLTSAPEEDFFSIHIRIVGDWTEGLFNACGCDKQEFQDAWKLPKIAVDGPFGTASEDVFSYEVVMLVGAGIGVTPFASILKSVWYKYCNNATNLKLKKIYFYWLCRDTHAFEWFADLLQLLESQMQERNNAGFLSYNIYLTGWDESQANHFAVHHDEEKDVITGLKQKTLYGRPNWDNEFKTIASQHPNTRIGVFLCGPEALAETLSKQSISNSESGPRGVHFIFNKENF
NADPH oxidase 5 (Homo sapiens), sequence (Q96PH1 whole entry, looked up): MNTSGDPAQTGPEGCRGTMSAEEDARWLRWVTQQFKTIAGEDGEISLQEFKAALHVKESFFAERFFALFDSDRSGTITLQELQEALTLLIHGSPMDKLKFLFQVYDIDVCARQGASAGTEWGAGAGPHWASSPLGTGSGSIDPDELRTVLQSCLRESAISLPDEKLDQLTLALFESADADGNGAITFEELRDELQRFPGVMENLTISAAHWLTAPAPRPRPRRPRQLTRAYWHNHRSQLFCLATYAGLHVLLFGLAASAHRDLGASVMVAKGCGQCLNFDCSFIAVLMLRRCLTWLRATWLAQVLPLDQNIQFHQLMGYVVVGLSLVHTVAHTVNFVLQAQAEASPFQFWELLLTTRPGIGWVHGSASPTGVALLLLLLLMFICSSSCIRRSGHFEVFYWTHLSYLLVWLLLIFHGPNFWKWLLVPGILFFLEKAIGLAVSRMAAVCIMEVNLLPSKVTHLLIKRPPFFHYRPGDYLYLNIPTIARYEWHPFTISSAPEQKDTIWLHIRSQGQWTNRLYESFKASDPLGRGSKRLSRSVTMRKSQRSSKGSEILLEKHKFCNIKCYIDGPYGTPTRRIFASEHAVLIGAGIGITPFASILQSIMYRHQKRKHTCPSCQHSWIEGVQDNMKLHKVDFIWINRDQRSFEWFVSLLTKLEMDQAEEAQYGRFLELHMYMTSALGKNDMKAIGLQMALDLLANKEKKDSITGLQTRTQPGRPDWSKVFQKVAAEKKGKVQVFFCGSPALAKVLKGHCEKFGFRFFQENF

As to `CCCN1C(=O)[C@@H]2Cc3c([nH]c4ccccc34)[C@@H](c3cccc(O)c3)N2C1=O`, the z-score in [1] was -0.524 (inactive); in assay [3], -0.578 (inactive); in assay [4], -0.108 (inactive); in assay [5], -0.539 (inactive); in assay [6], -0.114 (inactive); in [7], 0.257. In addition, the z-score is -0.904 (inactive) in assay [8]; -1.02 (inactive) in [9]; -0.413 in assay [10]; -0.362 in assay [11]; 0.407 in assay [12]; -1.81 in assay [13]. In addition, the z-score in [14] was 0.342; in assay [15], -0.178; in assay [16], -1.45; in [17] it was 0.137 (inactive); in assay [18], -0.137; in assay [19], -0.211. Also, the z-score in [20] is 0.264 (inactive). Moreover, in [2], the composite z-score is 0.0742.

For `C=C(C(=O)CC[C@H](OC(=O)c1cccnc1)c1ccc(OCCO)cc1)C(C)C`, the z-score in assay [1] was -0.903 (inactive); in [3], 23.1 (active); in assay [4], 5.33 (inactive); in assay [5], 1.01 (inactive); in assay [6], 1.24 (inactive); in [7] it was 0.136. The z-score in assay [8] is -0.427 (inactive); in [9] it was 0.525 (inactive); in assay [10] it was -1.85; in assay [11], -0.328; in assay [12] it was 0.165; in [13] it was -0.823. Moreover, the z-score is -3.3 in assay [14]; -1.75 in assay [15]; 0.149 in assay [16]; -0.00639 (inactive) in assay [17]; -0.634 in assay [18]; -1.45 in assay [19]. In addition, the z-score in assay [20] is -0.569 (inactive). The same compound registered a composite z-score in assay [2] of 0.282.

`C=CCOC(=O)[C@H]1[C@@H]2C(=O)O[C@@H](c3ccccc3)[C@@H](c3ccccc3)N2[C@@H](c2ccc(OCCOC(=O)[C@H]3C[C@H]4C(=O)N[C@@H](CCCCN(C)C)C(=O)N4[C@H]3c3ccc(O)cc3)cc2)[C@]12C(=O)Nc1ccccc12`: the z-score in assay [1] was -0.558 (inactive); in assay [3], -0.862 (inactive); in [4], 0.332 (inactive); in [5], 3.2 (inactive); in [6] it was 0.522 (inactive); in assay [7], -0.259. Further, the z-score in assay [8] is 2.21 (inactive); in assay [9], 1.05 (inactive); in assay [10], 0.576; in [11], -0.514; in assay [12] it was 1.04; in [13], -0.434. The z-score in assay [14] is -1.54; in assay [15], -0.0817; in assay [16] it was -1.63; in [17] it was 0.665 (inactive); in assay [18] it was -0.838; in [19], -0.391. In addition, the z-score in [20] is 0.232 (inactive). This compound also gave a composite z-score in assay [2] of 1.13.

Regarding `CCOC(=O)C1=CC[C@@H](c2ccccc2)N(S(=O)(=O)c2ccc(C)cc2)[C@H]1C=C(C)C`, the z-score in assay [1] is -0.179 (inactive); in assay [3], 2.27 (inactive); in [4] it was 1.42 (inactive); in [5], -0.627 (inactive); in [6], 0.756 (inactive); in assay [7] it was -0.459. Moreover, the z-score in assay [8] was -0.0156 (inactive); in assay [9], 1.39 (inactive); in assay [10], 1.43; in assay [11], -1.36; in assay [12] it was -1.2; in assay [13] it was -1.01. In addition, the z-score is -1.33 in [14]; -0.89 in assay [15]; 4.57 in assay [16]; -0.638 (inactive) in assay [17]; -1.01 in assay [18]; -1.79 in assay [19]. For the same compound, the z-score in [20] is 1.26 (inactive). In assay [2], this compound yielded a composite z-score of 0.129.

For the compound `COCCOC(=O)N1C(=O)[C@@]2(c3cc(C#CCC(C(=O)OC)C(=O)OC)ccc31)[C@H](C(=O)N1CCCCCCC1)[C@H]1C(=O)O[C@H](c3ccccc3)[C@H](c3ccccc3)N1[C@@H]2c1ccc(O)cc1`, the z-score was 0.683 (inactive) in assay [1]; 0.915 (inactive) in assay [3]; 0.444 (inactive) in assay [4]; 0.678 (inactive) in [5]; 0.336 (inactive) in assay [6]; -0.0955 in [7]. The z-score in assay [8] is 1.32 (inactive); in assay [9], -0.378 (inactive); in assay [10] it was 1.01; in assay [11], -0.0336; in assay [12] it was 1.25; in assay [13], -0.125. For the same compound, the z-score in [14] is -0.575; in assay [15] it was -1.39; in assay [16], 0.503; in [17] it was 1.1 (inactive); in assay [18], 0.439; in assay [19], 0.579. For the same compound, in assay [20], the z-score was 0.616 (inactive). In addition, the composite z-score in assay [2] was found to be 2.46.

For `COc1cc2c(cc1OC)CN(C(=O)[C@@H]1[C@H]3C(=O)O[C@H](c4ccccc4)[C@H](c4ccccc4)N3[C@H](c3ccc(OCCO)cc3)[C@@]13C(=O)Nc1ccc(C#CCCO)cc13)CC2`, the z-score in assay [1] is 2.02 (inactive); in [3], 2.85 (inactive); in assay [4], 0.0851 (inactive); in assay [5], 0.464 (inactive); in [6], -1.1 (inactive); in assay [7] it was 1.71. Further, the z-score in [8] was -0.303 (inactive); in assay [9], -0.458 (inactive); in assay [10], -4.23; in [11], -0.433; in assay [12], 1.06; in assay [13], -0.857. Also, the z-score was -0.369 in assay [14]; -0.987 in [15]; -1.56 in assay [16]; 1 (inactive) in assay [17]; -0.862 in assay [18]; -1.04 in assay [19]. In assay [20], the z-score is 0.519 (inactive). The same compound had a composite z-score in assay [2] of 0.273.

In the case of `O=C1NC(=O)C2C1C=CC(C(O)c1ccc3c(c1)OCO3)N2Nc1ccc(Cl)cc1Cl` (stereo not given), the z-score in [1] was -3.85 (inactive); in assay [3], 7.58 (inactive); in [4], 1.84 (inactive); in assay [5] it was -0.254 (inactive); in assay [6], 1.56 (inactive); in assay [7], -0.593. In addition, the z-score in assay [8] is -0.0436 (inactive); in assay [9], -5.24 (inactive); in assay [10] it was -3.26; in assay [11] it was -0.713; in assay [12], -0.638; in assay [13] it was -1.22. Further, the z-score was -2.41 in [14]; -1.99 in assay [15]; -2.87 in assay [16]; -0.748 (inactive) in assay [17]; -0.103 in [18]; -0.339 in [19]. Also, in [20], the z-score is -0.233 (inactive). Moreover, the composite z-score in [2] worked out at 0.0861.

Take `O=C(Nc1cc(Br)ccc1C(=O)NCc1cccc(O)c1)c1ccccc1`: the z-score in [1] was 1.41 (inactive); in assay [3], 17.5 (active); in assay [4], 4.24 (inactive); in assay [5] it was -0.222 (inactive); in [6] it was 2.17 (inactive); in assay [7], -0.645. Further, the z-score in assay [8] was -1.57 (inactive); in assay [9], -1.69 (inactive); in assay [10], -1.3; in assay [11], -1.71; in assay [12], -0.318; in assay [13], -2.25. The z-score in [14] is -3.11; in [15], -2.49; in assay [16], 0.386; in [17], 5.49 (inactive); in [18], -0.226; in assay [19] it was -1.12. In addition, the z-score in [20] is -0.326 (inactive). Besides, the composite z-score in assay [2] was 0.388.

The record behind these values is PubChem BioAssay.
